Assay results as given in PubChem BioAssay (EPA / NIEHS).
The source made the active and inactive calls. How the source made its calls: active means hit-call score of the fitted dose curve at least 0.9, where 1 is the maximum; inactive means score below 0.9.

test: ATG_PXRE_CIS: Attagene CIS-FACTORIAL HepG2 Assay for human Pregnane X Receptor Element (PXRE) (AID 2282957); conditions: HepG2 Attagene CIS-FACTORIAL PXRE reporter, mRNA; actives raise or lower the signal
Description: ATG_CIS is a cell-based, multiplexed-readout assay that uses HepG2, a human liver cell line, with measurements taken at 24 hours after chemical dosing in a 24-well plate.ATG_PXRE_CIS is one of 52 assay component(s) measured or calculated from the ATG_CIS assay. It is designed to make measurements of mRNA induction, a form of inducible reporter, as detected with fluorescence intensity signals by Reverse transcription polymerase chain reaction (RT-PCR) and Capillary electrophoresis technology.Data from the assay component ATG_PXRE_CIS was analyzed into 1 assay endpoint. This assay endpoint, ATG_PXRE_CIS, was analyzed with bidirectional fitting relative to DMSO as the negative control and baseline of activity. Using a type of inducible reporter, measures of mRNA for gain or loss-of-signal activity can be used to understand the reporter gene at the transcription factor-level as they relate to the gene NR1I2. Furthermore, this assay endpoint can be referred to as a primary readout, because this assay has produced multiple assay endpoints where this one serves a reporter gene function. To generalize the intended target to other relatable targets, this assay endpoint is annotated to the nuclear receptor intended target family, where the subfamily is non-steroidal.
Human liver HepG2 cells are transiently transfected with multiple reporter transcription units (MRTUs) in 6-well plates using FuGene 6 reagent (Roche; 3 ml FuGene/1 mg DNA). The MRTU constructs are regulated by a cis-regulating element (promoter). […] A major difference between the CIS and TRANS system is that in CIS activities of endogenous TFs are measured, whereas the TRANS assay evaluates changes in activities of exogenous, chimeric NR-Gal4 proteins. […] At the end of 24 hour incubation, total RNA was isolated using TriZol reagent (Invitrogen). The isolated RNA is then reverse-transcribed using oligo(dT) primer and Mo-MLV reverse transcriptase (Invitrogen) with DNAse I (Ambion) treatment for 30 min. The one-tenth of the produced cDNA was amplified by PCR using Taq DNA polymerase (Invitrogen) and two reporter sequence-specific primers. The PCR products were fluorescently labeled by primer extension with 6-arboxyfluorescein (6-FAM) 5'-labeled reporter sequence-specific primer (2 min at 95 C, 20 s at 68 C and 10 min at 72 C) and these products were digested with 5U of HpaI (New England Biolabs) for 2h at 37 C. The fragments were purified using Qiaquick PCR columns (Qiagen), analyzed on an ABI 3130xL genetic analyzer (Applied Biosystems) with peak positions identified by using a set of X-rhodamine (ROX)-labeled MapMarker1000 molecular weight standards (BioVentures). The raw capillary electrophoresis data was processed using Attagraph software (Attagene).

SMILES | outcome | AC50
O=CN1CCOCC1 | inactive | 
C[Si](C)(C)O[Si](C)(C)C | inactive | 
CN1CCOCC1 | inactive | 
CC/C=C\CCOC(=O)CC | inactive | 
C=C(C#N)C(=O)OCC | inactive | 
Cc1cc(CCC(=O)OCCOCCOCCOC(=O)CCc2cc(C)c(O)c(C(C)(C)C)c2)cc(C(C)(C)C)c1O |  | 24.3 µM (active)
CCCCCCCCCCCCCC(=O)OCC(O)CO (stereo not given) | inactive | 
CC(C)NCC(O)COc1ccc(CC(N)=O)cc1 (stereo not given) | inactive | 
COc1ccc(CCO)cc1 | inactive | 
Oc1c(Cl)cc(Cl)c(Cl)c1Cc1c(O)c(Cl)cc(Cl)c1Cl |  | 0.802 µM (active)
C[C@H]1C[C@@H](O)CC(C)(C)C1 |  | 68.4 µM (active)
NCCNc1cccc2ccccc12 | inactive | 
CCOC(=O)CC(C)O (stereo not given) | inactive | 
CCCCC(CC)(CO)CO | inactive | 
CN(c1nccc(=O)[nH]1)C1CCN(c2nc3ccccc3n2Cc2ccc(F)cc2)CC1 |  | 6.61 µM (active)
Cc1cccc(Nc2ccccc2)c1 |  | 26.6 µM (active)
O=C(O)c1cccnc1C(=O)O | inactive | 
C=CC(=O)OCCCC | inactive | 
COCCOC(=O)c1ccccc1C(=O)OCCOC |  | 120 µM (active)
O=C(O)c1cc(C(=O)O)cc([N+](=O)[O-])c1 | inactive | 

SMILES | outcome | AC50
Cc1ccc2c(c1)C(=O)OC2=O | inactive | 
CC(=O)CC(=O)Nc1ccccc1 | inactive | 
CC(C)C(OC(=O)c1ccccc1)C(C)(C)COC(=O)c1ccccc1 (stereo not given) |  | 1.27 µM (active)
CCCCOC(=O)CCCCCCCC(=O)OCCCC | inactive | 
c1ccc2[nH]cnc2c1 | inactive | 
O=C(Nc1ccc([N+](=O)[O-])cc1)Nc1ccc([N+](=O)[O-])cc1 (tested in a mixture with another compound) | inactive | 
Nc1ccc2cc(S(=O)(=O)O)cc(O)c2c1N=Nc1ccccc1C(F)(F)F |  | 38.5 µM (active)
CC(=O)c1c(C)c([N+](=O)[O-])c(C(C)(C)C)c([N+](=O)[O-])c1C |  | 2.28 µM (active)
Cc1ccc(OC(=O)c2ccccc2O)cc1 | inactive | 
COc1ccc(CCC(C)=O)cc1 | inactive | 
CCC1(c2ccccc2)C(=O)NCNC1=O | inactive | 
CC(=O)C(C)O (stereo not given) | inactive | 
C=C(C)C(=O)OCCOC1CC2CC1C1C=CCC21 (stereo not given) | inactive | 
c1ccc(CCc2ccccc2)cc1 |  | 26.1 µM (active)
CC1CCC(C(C)C)C(O)C1 (stereo not given) | inactive | 
C=C1C[C@]23C[C@@]1(O)CC[C@H]2[C@@]12C=C[C@H](O)[C@@](C)(C(=O)O1)[C@H]2[C@@H]3C(=O)O | inactive | 
CCN(CC)C(=O)N(CC)CC |  | 52 µM (active)
CCC(=O)OCCOc1ccccc1 | inactive | 
CC(C)=CCCC(C)CC(=O)O (stereo not given) |  | 27.3 µM (active)
C[C@H]1O[C@@H](O[C@H]2[C@@H](O)C[C@H](O[C@H]3[C@@H](O)C[C@H](O[C@H]4CC[C@@]5(C)[C@H](CC[C@@H]6[C@@H]5C[C@@H](O)[C@]5(C)[C@@H](C7=CC(=O)OC7)CC[C@]65O)C4)O[C@@H]3C)O[C@@H]2C)C[C@H](O)[C@@H]1O |  | 0.271 µM (active)
